In PMC7862700, “An all-to-all approach to the identification of sequence-specific readers for epigenetic DNA modifications on cytosine”:

Columns and labels:
Assay in all cases: DAPPL (digital affinity profiling via proximity ligation, sequencing); 10 mM Tris-HCl pH 7.5, 50 mM NaCl, 1 mM DTT, 4% glycerol, room temperature, 30 min; GST-TFs on glutathione beads, 16-mer random dsDNA library, 0.1% formaldehyde crosslink after washing; high values mean tight binding
FLI1 = molecular target: T1, FLI1 (Homo sapiens, UniProt Q01543 1-452); settings: protein: recombinant; tags: N-terminal GST; dsDNA, one strand shown
T1 sequence: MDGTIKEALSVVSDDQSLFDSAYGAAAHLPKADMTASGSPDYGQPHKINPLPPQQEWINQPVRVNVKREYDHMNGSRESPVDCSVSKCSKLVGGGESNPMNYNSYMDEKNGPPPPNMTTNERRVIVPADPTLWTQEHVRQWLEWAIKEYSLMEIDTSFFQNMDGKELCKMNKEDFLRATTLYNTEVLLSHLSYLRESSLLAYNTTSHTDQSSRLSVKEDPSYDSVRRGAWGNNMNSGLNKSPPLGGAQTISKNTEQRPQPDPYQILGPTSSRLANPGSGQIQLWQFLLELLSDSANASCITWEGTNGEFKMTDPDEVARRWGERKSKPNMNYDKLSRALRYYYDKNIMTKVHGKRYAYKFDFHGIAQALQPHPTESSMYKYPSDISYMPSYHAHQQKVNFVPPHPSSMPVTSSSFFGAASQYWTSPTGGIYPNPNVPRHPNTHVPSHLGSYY
Outline: (§1)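 Human transcription factors fused to GST were expressed in yeast, captured on glutathione beads, given DNA barcodes and pooled with a GST-only negative control. Pools were incubated with 200 nmole of a 16-mer random double-stranded DNA library in Tris/NaCl/DTT/glycerol buffer at room temperature for 30 min. They were then washed, crosslinked with 0.1% formaldehyde, proximity-ligated (BsaI/T4 ligase, 1 h, 37 °C), PCR-amplified and sequenced on an Illumina NextSeq500. Binding signal is each 6-mer's read frequency for a factor divided by its frequency for the GST control.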

ELK1 = molecular target: T2, ELK1 (Homo sapiens, UniProt P19419 1-428); settings: protein: recombinant; tags: N-terminal GST; dsDNA, one strand shown
T2 sequence: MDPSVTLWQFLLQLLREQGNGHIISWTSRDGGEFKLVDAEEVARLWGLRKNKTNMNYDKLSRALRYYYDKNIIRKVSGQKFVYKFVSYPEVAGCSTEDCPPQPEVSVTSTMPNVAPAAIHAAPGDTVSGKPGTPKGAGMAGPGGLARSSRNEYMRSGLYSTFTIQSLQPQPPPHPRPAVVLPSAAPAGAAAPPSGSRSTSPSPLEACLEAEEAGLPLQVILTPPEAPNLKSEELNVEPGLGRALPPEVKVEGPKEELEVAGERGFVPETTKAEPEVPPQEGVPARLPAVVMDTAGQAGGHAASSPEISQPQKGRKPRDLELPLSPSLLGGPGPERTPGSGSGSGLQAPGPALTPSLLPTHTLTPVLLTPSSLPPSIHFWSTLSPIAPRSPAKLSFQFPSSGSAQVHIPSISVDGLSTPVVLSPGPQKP
Outline: as §1

GABPA = molecular target: T3, GABPA (Homo sapiens, UniProt Q06546 1-454); settings: protein: recombinant; tags: N-terminal GST; dsDNA, one strand shown
T3 sequence: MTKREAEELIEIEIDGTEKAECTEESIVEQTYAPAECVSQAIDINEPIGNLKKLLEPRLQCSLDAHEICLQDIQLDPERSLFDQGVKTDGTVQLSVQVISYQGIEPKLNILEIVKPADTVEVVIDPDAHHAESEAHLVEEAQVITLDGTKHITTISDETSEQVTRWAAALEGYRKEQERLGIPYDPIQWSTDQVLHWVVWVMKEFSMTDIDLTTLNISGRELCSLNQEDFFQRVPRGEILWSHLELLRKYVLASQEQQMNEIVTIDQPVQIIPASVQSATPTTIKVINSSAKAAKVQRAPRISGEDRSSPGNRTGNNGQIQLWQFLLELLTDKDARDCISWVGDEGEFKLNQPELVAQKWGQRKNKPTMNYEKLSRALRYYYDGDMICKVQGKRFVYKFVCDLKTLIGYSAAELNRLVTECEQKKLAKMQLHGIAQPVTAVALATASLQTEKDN
Outline: as §1

ERG = molecular target: T4, ERG (Homo sapiens, UniProt P11308 1-479); settings: protein: recombinant; tags: N-terminal GST; dsDNA, one strand shown
T4 sequence: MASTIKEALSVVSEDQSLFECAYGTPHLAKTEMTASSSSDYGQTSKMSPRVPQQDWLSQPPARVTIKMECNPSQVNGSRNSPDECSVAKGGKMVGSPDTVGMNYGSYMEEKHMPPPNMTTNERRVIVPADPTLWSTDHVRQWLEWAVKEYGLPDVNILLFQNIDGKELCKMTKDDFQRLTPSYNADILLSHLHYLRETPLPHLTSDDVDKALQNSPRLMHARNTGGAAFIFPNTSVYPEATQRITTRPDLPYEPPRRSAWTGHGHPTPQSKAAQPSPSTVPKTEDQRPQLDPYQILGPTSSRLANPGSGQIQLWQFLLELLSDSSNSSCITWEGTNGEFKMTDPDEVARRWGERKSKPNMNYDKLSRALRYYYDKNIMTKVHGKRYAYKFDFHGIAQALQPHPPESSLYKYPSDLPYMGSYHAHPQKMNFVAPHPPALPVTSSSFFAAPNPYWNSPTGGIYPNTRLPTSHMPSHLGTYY
Outline: as §1

ELF1 = ELF1 (Homo sapiens, UniProt P32519 1-619); settings: protein: recombinant; tags: N-terminal GST; dsDNA, one strand shown
ELF1, sequence (P32519 whole entry): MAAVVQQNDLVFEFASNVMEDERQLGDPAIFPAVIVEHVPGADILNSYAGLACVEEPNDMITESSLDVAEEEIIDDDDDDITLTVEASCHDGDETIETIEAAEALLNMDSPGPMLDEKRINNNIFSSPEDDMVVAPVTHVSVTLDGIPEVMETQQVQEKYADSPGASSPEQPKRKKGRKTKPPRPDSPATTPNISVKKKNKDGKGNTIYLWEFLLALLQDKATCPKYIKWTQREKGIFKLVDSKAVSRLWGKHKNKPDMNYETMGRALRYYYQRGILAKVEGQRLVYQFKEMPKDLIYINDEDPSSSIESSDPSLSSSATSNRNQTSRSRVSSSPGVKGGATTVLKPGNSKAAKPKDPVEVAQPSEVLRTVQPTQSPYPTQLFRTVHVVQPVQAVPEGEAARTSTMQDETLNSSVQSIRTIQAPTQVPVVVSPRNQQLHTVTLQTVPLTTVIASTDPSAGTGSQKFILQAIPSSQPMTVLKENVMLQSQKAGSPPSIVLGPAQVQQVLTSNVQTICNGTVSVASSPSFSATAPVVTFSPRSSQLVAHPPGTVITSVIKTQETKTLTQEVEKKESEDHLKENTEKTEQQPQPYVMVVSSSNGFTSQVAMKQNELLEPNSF
Outline: as §1

EHF = molecular target: T5, EHF (Homo sapiens, UniProt Q9NZC4 1-300); settings: protein: recombinant; tags: N-terminal GST; dsDNA, one strand shown
T5 sequence: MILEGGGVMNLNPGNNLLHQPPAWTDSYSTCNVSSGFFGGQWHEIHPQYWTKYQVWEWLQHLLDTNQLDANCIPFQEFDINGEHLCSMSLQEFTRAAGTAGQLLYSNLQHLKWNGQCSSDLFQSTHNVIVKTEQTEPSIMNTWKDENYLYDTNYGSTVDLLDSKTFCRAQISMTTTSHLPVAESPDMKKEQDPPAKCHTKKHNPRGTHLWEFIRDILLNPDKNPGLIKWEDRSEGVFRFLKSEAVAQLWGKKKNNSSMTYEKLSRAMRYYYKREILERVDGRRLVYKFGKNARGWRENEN
Outline: as §1

SPI1 = SPI1 (Homo sapiens, UniProt P17947 1-270); settings: protein: recombinant; tags: N-terminal GST; dsDNA, one strand shown
Outline: as §1

SPIB = SPIB (Homo sapiens, UniProt Q01892 1-262); settings: protein: recombinant; tags: N-terminal GST; dsDNA, one strand shown
SPIB, sequence (Q01892 whole entry): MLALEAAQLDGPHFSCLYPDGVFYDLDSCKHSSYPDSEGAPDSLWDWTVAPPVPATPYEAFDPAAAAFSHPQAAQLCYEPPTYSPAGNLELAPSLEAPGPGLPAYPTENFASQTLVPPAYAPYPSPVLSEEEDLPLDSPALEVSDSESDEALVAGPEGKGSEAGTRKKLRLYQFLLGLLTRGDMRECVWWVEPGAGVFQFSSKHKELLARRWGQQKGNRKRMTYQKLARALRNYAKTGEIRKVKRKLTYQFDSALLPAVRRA
Outline: as §1

ELK3 = molecular target: T6, ELK3 (Homo sapiens, UniProt P41970 1-407); settings: protein: recombinant; tags: N-terminal GST; dsDNA, one strand shown
T6 sequence: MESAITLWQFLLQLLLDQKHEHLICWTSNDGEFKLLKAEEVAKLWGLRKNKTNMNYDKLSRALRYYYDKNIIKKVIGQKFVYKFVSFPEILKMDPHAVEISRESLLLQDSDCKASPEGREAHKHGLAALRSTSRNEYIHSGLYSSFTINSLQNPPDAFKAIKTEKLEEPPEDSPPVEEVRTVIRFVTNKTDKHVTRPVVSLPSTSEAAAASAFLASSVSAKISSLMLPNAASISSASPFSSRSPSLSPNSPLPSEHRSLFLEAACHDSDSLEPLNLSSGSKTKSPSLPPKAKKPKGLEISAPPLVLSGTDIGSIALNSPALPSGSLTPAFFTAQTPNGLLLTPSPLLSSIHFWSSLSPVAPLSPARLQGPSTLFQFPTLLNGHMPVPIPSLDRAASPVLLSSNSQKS
Outline: as §1

FEV = molecular target: T7, FEV (Homo sapiens, UniProt Q99581 1-238); settings: protein: recombinant; tags: N-terminal GST; dsDNA, one strand shown
T7 sequence: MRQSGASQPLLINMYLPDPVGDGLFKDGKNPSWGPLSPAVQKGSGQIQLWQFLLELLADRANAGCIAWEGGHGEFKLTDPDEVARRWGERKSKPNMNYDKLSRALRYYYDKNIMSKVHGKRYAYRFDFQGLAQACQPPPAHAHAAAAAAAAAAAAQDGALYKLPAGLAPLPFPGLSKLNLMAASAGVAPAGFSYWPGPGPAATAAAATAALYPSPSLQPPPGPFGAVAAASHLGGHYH
Outline: as §1

ETV5 = ETV5 (Homo sapiens, UniProt P41161 1-510); settings: protein: recombinant; tags: N-terminal GST; dsDNA, one strand shown
ETV5, sequence (P41161 whole entry): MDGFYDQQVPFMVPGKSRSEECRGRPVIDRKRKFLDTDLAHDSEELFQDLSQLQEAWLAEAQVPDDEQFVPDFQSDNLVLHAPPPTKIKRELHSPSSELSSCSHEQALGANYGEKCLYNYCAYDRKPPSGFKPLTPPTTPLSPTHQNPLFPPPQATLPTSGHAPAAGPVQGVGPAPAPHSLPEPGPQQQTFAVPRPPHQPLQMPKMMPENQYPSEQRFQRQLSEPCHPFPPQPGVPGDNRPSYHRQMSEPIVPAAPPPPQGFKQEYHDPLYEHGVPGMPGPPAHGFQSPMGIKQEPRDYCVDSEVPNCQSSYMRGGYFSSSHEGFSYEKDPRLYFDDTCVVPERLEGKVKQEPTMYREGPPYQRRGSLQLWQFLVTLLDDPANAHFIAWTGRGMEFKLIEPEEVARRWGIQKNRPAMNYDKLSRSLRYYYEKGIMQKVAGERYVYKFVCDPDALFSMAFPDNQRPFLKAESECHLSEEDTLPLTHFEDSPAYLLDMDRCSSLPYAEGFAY
Outline: as §1

HSF1 = HSF1 (Homo sapiens, UniProt Q00613 1-529); settings: protein: recombinant; tags: N-terminal GST; chain copies: 3; dsDNA, one strand shown
HSF1, sequence (Q00613 whole entry): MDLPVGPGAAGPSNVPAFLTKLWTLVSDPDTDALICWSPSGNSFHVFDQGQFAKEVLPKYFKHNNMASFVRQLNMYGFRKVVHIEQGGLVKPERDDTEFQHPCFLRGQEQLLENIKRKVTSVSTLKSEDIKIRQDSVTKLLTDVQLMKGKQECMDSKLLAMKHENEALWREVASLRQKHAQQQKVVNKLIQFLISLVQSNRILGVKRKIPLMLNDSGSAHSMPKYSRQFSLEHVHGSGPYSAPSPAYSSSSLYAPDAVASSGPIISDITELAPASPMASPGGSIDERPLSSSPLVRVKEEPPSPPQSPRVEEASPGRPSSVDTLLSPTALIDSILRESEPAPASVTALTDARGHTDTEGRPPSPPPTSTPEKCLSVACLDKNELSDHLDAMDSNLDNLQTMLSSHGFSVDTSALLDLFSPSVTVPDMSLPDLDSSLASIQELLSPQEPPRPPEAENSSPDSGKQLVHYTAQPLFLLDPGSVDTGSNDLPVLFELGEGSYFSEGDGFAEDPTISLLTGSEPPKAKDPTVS
Outline: as §1

SPIC = molecular target: T8, SPIC (Homo sapiens, UniProt Q8N5J4 1-248); settings: protein: recombinant; tags: N-terminal GST; dsDNA, one strand shown
T8 sequence: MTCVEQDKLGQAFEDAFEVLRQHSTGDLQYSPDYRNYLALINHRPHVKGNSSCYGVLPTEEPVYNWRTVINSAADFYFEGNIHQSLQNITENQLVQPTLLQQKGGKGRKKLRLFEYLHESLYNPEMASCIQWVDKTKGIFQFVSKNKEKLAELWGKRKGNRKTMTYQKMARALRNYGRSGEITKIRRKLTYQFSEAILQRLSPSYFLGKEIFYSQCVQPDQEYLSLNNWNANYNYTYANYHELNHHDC
Outline: as §1

ELF4 = ELF4 (Homo sapiens, UniProt Q99607 1-663); settings: protein: recombinant; tags: N-terminal GST; dsDNA, one strand shown
ELF4, sequence (Q99607 whole entry): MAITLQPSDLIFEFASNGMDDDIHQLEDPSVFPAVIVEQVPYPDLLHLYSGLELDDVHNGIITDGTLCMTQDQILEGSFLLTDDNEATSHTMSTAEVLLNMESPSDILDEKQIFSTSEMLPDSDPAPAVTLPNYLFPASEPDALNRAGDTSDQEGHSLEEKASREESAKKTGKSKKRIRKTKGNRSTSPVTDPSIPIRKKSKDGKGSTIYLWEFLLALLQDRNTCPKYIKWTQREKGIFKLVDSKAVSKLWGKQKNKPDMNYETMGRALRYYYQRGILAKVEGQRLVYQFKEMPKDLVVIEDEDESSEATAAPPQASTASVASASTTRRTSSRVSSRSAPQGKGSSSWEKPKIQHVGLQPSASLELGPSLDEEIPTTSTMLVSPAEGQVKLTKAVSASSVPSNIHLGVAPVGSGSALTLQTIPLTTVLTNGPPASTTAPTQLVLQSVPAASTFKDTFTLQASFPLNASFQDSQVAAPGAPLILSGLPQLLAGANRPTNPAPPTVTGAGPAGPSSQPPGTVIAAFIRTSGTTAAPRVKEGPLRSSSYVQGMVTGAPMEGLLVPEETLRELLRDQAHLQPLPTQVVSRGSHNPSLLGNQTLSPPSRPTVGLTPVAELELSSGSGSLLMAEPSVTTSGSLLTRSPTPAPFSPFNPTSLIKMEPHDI
Outline: as §1

ELK4 = molecular target: T9, ELK4 (Homo sapiens, UniProt P28324-2 1-405); settings: protein: recombinant; tags: N-terminal GST; dsDNA, one strand shown
T9 sequence: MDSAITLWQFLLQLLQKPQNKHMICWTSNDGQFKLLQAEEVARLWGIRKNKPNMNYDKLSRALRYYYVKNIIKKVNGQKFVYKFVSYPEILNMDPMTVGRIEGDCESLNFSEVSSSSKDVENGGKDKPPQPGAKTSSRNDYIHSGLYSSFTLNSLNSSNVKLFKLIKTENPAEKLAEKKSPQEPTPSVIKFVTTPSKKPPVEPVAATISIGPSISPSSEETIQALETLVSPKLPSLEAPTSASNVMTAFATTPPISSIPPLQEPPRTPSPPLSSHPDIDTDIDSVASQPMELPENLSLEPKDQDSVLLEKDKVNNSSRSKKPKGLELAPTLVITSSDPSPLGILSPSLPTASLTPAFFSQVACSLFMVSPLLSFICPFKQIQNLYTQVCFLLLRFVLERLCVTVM
Outline: as §1

ETV2 = molecular target: T10, ETV2 (Homo sapiens, UniProt O00321 1-342); settings: protein: recombinant; tags: N-terminal GST; dsDNA, one strand shown
T10 sequence: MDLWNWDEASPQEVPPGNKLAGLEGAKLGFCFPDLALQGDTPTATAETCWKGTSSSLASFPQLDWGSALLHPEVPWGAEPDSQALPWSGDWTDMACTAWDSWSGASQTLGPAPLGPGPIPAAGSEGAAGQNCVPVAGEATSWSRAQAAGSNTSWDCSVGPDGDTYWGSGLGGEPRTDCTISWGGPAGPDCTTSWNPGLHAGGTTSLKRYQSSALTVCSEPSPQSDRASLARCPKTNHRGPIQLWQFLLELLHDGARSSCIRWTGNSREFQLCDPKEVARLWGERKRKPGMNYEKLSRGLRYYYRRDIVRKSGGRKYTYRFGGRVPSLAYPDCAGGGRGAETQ
Outline: as §1

ELF3 = molecular target: T11, ELF3 (Homo sapiens, UniProt P78545 1-371); settings: protein: recombinant; tags: N-terminal GST; dsDNA, one strand shown
T11 sequence: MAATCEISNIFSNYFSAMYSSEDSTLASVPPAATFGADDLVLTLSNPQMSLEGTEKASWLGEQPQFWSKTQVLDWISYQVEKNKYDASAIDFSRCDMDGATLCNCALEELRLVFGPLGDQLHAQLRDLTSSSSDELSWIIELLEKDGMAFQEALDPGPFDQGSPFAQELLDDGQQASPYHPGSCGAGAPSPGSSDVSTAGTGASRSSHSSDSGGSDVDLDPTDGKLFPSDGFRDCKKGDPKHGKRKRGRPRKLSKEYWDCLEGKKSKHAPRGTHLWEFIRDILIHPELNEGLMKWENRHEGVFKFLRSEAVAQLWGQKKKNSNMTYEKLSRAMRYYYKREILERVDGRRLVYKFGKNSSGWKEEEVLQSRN
Outline: as §1

CRX = CRX (Homo sapiens, UniProt O43186 1-299); settings: protein: recombinant; tags: N-terminal GST; dsDNA, one strand shown
CRX, sequence (O43186 whole entry): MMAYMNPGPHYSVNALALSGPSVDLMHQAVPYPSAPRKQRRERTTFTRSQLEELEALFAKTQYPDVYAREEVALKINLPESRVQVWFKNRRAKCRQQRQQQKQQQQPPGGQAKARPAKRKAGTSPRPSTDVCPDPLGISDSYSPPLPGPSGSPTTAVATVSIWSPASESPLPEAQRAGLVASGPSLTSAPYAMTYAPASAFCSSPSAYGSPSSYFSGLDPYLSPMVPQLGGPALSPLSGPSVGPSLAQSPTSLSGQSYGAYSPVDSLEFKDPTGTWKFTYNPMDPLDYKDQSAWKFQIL
Outline: as §1

ETV1 = ETV1 (Homo sapiens, UniProt P50549 1-477); settings: protein: recombinant; tags: N-terminal GST; dsDNA, one strand shown
ETV1, sequence (P50549 whole entry): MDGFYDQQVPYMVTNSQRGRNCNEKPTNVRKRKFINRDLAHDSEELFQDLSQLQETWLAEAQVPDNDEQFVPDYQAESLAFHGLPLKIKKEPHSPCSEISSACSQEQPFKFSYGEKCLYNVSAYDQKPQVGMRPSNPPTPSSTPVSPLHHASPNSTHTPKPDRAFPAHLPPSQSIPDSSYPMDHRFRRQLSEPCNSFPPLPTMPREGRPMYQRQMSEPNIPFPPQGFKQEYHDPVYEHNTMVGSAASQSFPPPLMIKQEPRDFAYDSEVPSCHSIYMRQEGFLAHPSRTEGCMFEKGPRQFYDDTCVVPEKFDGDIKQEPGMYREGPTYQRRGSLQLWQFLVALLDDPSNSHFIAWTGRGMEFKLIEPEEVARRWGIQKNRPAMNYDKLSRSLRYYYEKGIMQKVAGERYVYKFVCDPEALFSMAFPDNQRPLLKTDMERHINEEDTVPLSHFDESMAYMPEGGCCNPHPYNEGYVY
Outline: as §1

For ATGAAA, the binding signal (FLI1) was 1.11 fold enrichment (6-mer frequency, TF over GST control), the binding signal (ELK1) was 1.17 fold enrichment (6-mer frequency, TF over GST control) and the binding signal (GABPA) was 1.16 fold enrichment (6-mer frequency, TF over GST control). For the same sequence, the binding signal (ERG) was 1.17 fold enrichment (6-mer frequency, TF over GST control), the binding signal (ELF1) was 1.2 fold enrichment (6-mer frequency, TF over GST control) and the binding signal (EHF) was 1.16 fold enrichment (6-mer frequency, TF over GST control). The binding signal (SPI1) was 1.2 fold enrichment (6-mer frequency, TF over GST control), the binding signal (SPIB) was 1.15 fold enrichment (6-mer frequency, TF over GST control) and the binding signal (ELK3) was 1.06 fold enrichment (6-mer frequency, TF over GST control). For the same sequence, the binding signal (FEV) was 1.13 fold enrichment (6-mer frequency, TF over GST control), the binding signal (ETV5) was 1.12 fold enrichment (6-mer frequency, TF over GST control) and the binding signal (HSF1) was 1.16 fold enrichment (6-mer frequency, TF over GST control). The binding signal (SPIC) was 1.24 fold enrichment (6-mer frequency, TF over GST control), the binding signal (ELF4) was 1.2 fold enrichment (6-mer frequency, TF over GST control) and the binding signal (ELK4) was 1.21 fold enrichment (6-mer frequency, TF over GST control). For the same sequence, the binding signal (ETV2) was 1.15 fold enrichment (6-mer frequency, TF over GST control), the binding signal (ELF3) was 1.19 fold enrichment (6-mer frequency, TF over GST control) and the binding signal (CRX) was 1.08 fold enrichment (6-mer frequency, TF over GST control). The binding signal (ETV1) was 1.2 fold enrichment (6-mer frequency, TF over GST control).
